The target in test [1] is Thyrotropin-releasing hormone receptor (Homo sapiens) (UniProt P34981). The experiment in a line: qHTS assay to identify small molecule agonists of the thyrotropin-releasing hormone receptor (TRHR) signaling pathway (AID 1346891; calls by dose curve; also: series mostly up to about 58 µM). Summed up:
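Screening of agonists relied on calcium signalling in HEK293 cells expressing human TRHR: dye loading 2 h at 37 °C preceded compound addition and a 3-min fluorescence time course.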

Test [2] in a line: Caspase-3/7 induction in CHO-K1 cells by small molecules, qHTS cell viability counter screen (AID 1346979). Also: nearly all actives have a fitted effect of over 35% in size. Also: potency is read from the fitted curve at half-maximal effect. Summed up: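 CellTiter-Fluor viability check, qHTS format: wild-type CHO-K1, 16hr compound treatment, 1hr reagent incubation, fluorescence read.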
For orientation: In qHTS, concentration-response curves come from the screen itself.

A short description of test [3]: Caspase-3/7 induction in CHO-K1 cells by small molecules, qHTS assay (AID 1346980). Also: nearly all actives have a fitted effect of over 15% in size. Summed up: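 Wild-type cells were seeded at 1,500 per well and settled 5 hr at 37 C, 5% CO2, then exposed to DMSO-dissolved compounds for 17 hr. Caspase-Glo 3/7 reagent was added, and luminescence was read after 30min at room temperature.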
Test [4] in a line: Caspase-3/7 induction in HepG2 cells by small molecules, qHTS cell viability counter screen (AID 1346981). Also: nearly all actives have a fitted effect of over 30% in size. Also: potency is read from the fitted curve at half-maximal effect. Summed up: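 The parent HepG2 line is plated at 2,000 cells per well and rested 5 hr before compound pinning from DMSO stocks. Following a 16-hr treatment at 37 C, a fluorogenic live-cell substrate (CellTiter-Fluor) reports viability after 1 hr.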
Test [5] deals with Nuclear receptor subfamily 1 group I member 2 (Homo sapiens) (UniProt O75469). In words: Human pregnane X receptor (PXR) small molecule agonists, qHTS assay (AID 1346982). Also: nearly all actives have a fitted effect of over 35% in size. Also: potency is read from the fitted curve at half-maximal effect. Summed up:
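After plating in 5% charcoal-stripped FBS and a 5 hr rest, PXR-Luc HepG2 cells received compounds in DMSO. Following 24 hr at 37 C, ONE-Glo was added and light output read.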

The target of test [6] is Cytochrome P450 2D6 (Homo sapiens) (UniProt P10635). The experiment in a line: Cytochrome P450 Family 2 Subfamily D Member 6 (CYP2D6) small molecule antagonists: luciferase reporter qHTS assay (AID 1671196). Also: nearly all actives have a fitted effect of over 50% in size. Also: potency is read from the fitted curve at half-maximal effect. Summed up:
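Quantitative HTS of Tox21 chemicals against CYP2D6 using a luminescent proluciferin substrate. After NADPH addition, 1 h room-temperature reaction; luminescence recorded 20 min post detection reagent.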

Test [7] deals with Cytochrome P450 2C19 (Homo sapiens) (UniProt P33261). The experiment in a line: Cytochrome P450 Family 2 Subfamily C Member 19 (CYP2C19) small molecule antagonists: luciferase reporter qHTS assay (AID 1671197). Also: nearly all actives have a fitted effect of over 65% in size. Also: potency is read from the fitted curve at half-maximal effect. Summed up:
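Inhibition of CYP2C19 was scored from loss of luminescence in a P450-Glo proluciferin substrate assay, NADPH-started and run 1 h at 37C, with ketoconazole as positive control.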
Background: Reporter assays use an easily measured gene product as a stand-in for the process of interest.

Test [8] has as its target Cytochrome P450 2C9 (Homo sapiens) (UniProt P11712). In words: Cytochrome P450 Family 2 Subfamily C Member 9 (CYP2C9) small molecule antagonists: luciferase reporter qHTS assay (AID 1671198). Also: nearly all actives have a fitted effect of over 50% in size. Also: potency is read from the fitted curve at half-maximal effect. Summed up:
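CYP2C9 activity was measured with a P450-Glo proluciferin substrate. Enzyme–substrate mix was held with compound for 10 min at room temperature, then NADPH regeneration solution was added for 1 h at 37C. Luciferin product was read as luminescence.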

The target of test [9] is Voltage-gated inwardly rectifying potassium channel KCNH2 (Homo sapiens) (UniProt Q12809). The experiment in a line: Human Ether-a-go-go-Related Gene (hERG) channel small molecule antagonists: fluorescence cell-based qHTS assay (AID 1671200).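 Also: hERG-expressing U2OS cells given a thallium stimulus after FluxOR II dye loading; series mostly up to about 77 µM; nearly all actives have a fitted effect of over 50% in size.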 Summed up:
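Kinetic two-minute fluorescence traces, sampled at 1 s, were collected following thallium stimulus of U2OS cells (1000 per well) that had been cultured overnight at 37 C and loaded with FluxOR II.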
Background: Block of hERG is tested as a sign of cardiac risk.

Test [10] has as its target Cytochrome P450 3A4 (Homo sapiens) (UniProt P08684). In words: Cytochrome P450 Family 3 Subfamily A Member 4 (CYP3A4) small molecule antagonists: luciferase reporter qHTS assay (AID 1671201). Also: nearly all actives have a fitted effect of over 50% in size. Also: potency is read from the fitted curve at half-maximal effect. Summed up:
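Proluciferin-to-luciferin conversion by CYP3A4, NADPH-regenerated, 1 h RT; luminescence read as RLU. Ketoconazole as control.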

Test [11] is described as follows: Human pregnane X receptor (PXR) small molecule agonists, qHTS cell viability counter screen (AID 1346977). Also: nearly all actives have a fitted effect of over 50% in size. Also: potency is read from the fitted curve at half-maximal effect. Summed up: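 Tox21 qHTS format; PXR-Luc HepG2, 2,000/well, charcoal-stripped FBS 5%. Cpd exposure 24hr. Read: CellTiter-Fluor fluorescence, multiplexed with luciferase.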
Test [12] in a line: Caspase-3/7 induction in HepG2 cells by small molecules, qHTS assay (AID 1346978). Also: nearly all actives have a fitted effect of over 15% in size. Summed up: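 Wild-type HepG2 cells (2,000/well) were settled 5 h at 37 C, 5% CO2, then exposed to compounds in DMSO for 17 h. Caspase-3/7 activity was read by luminescence 30 min after adding Caspase-Glo 3/7 reagent at room temperature.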
The target of test [13] is Cytochrome P450 1A2 (Homo sapiens) (UniProt P05177). In words: Cytochrome P450 Family 1 Subfamily A Member 2 (CYP1A2) small molecule antagonists: luciferase reporter qHTS assay (AID 1671199). Also: nearly all actives have a fitted effect of over 50% in size. Also: potency is read from the fitted curve at half-maximal effect. Summed up:
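Quantitative high-throughput format using the P450-Glo CYP1A2 system. Reaction initiated by NADPH regeneration solution, 1 h at room temperature, then stopped with detection reagent; luminescence measured 20 min later.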

In test [14] the target is Nuclear receptor subfamily 1 group I member 2 (Homo sapiens) (UniProt O75469). In words: CYP3A4 induction through human pregnane X receptor (PXR) by small molecules, qHTS assay (AID 1346984). Also: potency is read from the fitted curve at half-maximal effect; nearly all actives have a fitted effect of over 40% in size. Summed up: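 Human PXR activation is tracked via CYP3A4 promoter-luciferase in DPX-2 (HepG2) cells. Compounds treat cells for 24hr at 37C, and luminescence is read after One-Glo.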
Nuclear receptor subfamily 1 group I member 2 (Homo sapiens), sequence (O75469 whole entry, looked up): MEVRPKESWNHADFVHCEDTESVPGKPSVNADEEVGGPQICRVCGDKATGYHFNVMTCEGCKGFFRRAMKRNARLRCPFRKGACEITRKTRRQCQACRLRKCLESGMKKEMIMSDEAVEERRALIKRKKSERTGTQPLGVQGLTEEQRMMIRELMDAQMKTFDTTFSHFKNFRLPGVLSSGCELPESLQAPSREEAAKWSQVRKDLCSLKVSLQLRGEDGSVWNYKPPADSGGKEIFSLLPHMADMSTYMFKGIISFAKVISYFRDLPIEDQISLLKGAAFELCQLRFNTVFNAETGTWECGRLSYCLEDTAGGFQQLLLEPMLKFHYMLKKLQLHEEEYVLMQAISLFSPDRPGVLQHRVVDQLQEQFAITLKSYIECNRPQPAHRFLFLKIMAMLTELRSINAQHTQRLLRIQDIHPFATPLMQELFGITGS

Test [15] has the same target. In words: Human pregnane X receptor (PXR) activation by small molecules, qHTS assay (AID 1346985). Also: potency is read from the fitted curve at half-maximal effect; nearly all actives have a fitted effect of over 40% in size. Summed up:
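DPX-2 cells (HepG2 co-transfected with a PXR response element and a CYP3A4-promoter luciferase construct) were seeded at 2,000 per well, rested 5 hr at 37C, then exposed to DMSO-dissolved compounds for 24 hr. Activation was read as luciferase luminescence.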

Drawing on PubChem BioAssay (Tox21), this text covers Potency and outcome for ten molecules.

Unmarked numbers belong to inactive results. Results filed as inconclusive are left out. The source made the active and inactive calls. Unless noted, calls follow the shape of the dose curve; as a rule, active = well fitted curve in the direction sought with a large enough effect in the repeat runs; inconclusive = weak or mixed curves; inactive = no such curve, though single readings can be large; an effect the other way counts as inactive or inconclusive.

Cytochrome P450 2C19 (Homo sapiens), sequence (P33261 whole entry, looked up): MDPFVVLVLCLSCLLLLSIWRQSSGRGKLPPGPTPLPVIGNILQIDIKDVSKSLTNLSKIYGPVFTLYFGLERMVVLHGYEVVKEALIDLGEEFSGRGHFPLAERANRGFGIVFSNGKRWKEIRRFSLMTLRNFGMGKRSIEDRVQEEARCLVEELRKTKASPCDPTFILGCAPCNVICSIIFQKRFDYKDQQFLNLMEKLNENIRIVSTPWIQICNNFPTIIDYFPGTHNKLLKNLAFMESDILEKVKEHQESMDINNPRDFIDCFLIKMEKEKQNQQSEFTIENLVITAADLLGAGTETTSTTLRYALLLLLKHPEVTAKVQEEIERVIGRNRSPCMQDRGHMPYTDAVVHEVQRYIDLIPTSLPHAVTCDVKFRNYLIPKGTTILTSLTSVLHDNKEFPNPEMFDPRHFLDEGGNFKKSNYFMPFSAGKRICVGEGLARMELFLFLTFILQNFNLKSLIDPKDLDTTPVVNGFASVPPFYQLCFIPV
Thyrotropin-releasing hormone receptor (Homo sapiens), sequence (P34981 whole entry, looked up): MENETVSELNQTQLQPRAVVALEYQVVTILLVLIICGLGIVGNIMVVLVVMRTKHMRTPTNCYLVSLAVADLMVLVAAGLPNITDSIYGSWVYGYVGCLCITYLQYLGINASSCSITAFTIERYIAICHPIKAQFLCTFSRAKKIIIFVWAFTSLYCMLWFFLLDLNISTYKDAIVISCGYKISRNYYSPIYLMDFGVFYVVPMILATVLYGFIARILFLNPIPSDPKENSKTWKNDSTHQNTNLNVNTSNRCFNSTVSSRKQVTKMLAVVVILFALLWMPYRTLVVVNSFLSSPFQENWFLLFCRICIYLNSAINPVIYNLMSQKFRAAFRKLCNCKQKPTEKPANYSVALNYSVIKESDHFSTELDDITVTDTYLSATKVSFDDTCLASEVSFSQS
Cytochrome P450 1A2 (Homo sapiens), sequence (P05177 whole entry, looked up): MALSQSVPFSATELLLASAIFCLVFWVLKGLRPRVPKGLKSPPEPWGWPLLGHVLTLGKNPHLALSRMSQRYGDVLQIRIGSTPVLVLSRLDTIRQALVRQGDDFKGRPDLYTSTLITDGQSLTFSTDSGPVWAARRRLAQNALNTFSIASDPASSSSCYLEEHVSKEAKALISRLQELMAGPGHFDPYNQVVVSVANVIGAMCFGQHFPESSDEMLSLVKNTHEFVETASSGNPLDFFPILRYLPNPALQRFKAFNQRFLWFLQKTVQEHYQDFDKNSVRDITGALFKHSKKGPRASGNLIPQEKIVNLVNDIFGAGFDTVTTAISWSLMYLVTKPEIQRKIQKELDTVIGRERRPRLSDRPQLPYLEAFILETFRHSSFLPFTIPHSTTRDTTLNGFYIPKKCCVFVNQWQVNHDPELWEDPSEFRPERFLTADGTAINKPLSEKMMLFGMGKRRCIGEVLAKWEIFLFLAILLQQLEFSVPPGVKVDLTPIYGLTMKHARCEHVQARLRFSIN
Cytochrome P450 2C9 (Homo sapiens), sequence (P11712 whole entry, looked up): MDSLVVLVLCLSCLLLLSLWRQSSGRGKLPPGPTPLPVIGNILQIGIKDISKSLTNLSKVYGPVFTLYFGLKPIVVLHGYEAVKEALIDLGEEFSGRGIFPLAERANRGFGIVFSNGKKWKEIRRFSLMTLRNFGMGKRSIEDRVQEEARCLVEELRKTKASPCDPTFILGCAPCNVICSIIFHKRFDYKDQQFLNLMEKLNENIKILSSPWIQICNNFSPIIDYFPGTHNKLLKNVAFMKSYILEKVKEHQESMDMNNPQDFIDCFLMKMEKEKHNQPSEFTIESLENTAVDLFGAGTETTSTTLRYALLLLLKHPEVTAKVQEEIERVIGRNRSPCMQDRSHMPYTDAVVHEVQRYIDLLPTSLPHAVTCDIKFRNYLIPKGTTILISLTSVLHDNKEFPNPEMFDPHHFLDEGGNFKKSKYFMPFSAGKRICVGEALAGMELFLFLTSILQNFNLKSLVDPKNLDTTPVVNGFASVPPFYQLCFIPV
Cytochrome P450 2D6 (Homo sapiens), sequence (P10635 whole entry, looked up): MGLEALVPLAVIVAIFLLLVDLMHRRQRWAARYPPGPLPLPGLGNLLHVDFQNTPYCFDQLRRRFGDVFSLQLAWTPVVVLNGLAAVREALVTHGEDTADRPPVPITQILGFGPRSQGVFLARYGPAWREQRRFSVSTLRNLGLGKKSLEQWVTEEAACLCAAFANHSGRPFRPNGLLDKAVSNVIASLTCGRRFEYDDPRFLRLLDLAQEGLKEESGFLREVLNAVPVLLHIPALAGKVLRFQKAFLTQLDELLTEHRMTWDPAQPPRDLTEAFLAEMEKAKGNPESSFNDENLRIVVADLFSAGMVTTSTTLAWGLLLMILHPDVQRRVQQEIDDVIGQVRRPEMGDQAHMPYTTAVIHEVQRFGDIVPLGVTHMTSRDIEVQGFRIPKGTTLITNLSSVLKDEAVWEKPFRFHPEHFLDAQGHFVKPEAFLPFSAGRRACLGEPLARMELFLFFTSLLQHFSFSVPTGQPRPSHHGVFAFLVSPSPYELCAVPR
Voltage-gated inwardly rectifying potassium channel KCNH2 (Homo sapiens), sequence (Q12809 whole entry, looked up): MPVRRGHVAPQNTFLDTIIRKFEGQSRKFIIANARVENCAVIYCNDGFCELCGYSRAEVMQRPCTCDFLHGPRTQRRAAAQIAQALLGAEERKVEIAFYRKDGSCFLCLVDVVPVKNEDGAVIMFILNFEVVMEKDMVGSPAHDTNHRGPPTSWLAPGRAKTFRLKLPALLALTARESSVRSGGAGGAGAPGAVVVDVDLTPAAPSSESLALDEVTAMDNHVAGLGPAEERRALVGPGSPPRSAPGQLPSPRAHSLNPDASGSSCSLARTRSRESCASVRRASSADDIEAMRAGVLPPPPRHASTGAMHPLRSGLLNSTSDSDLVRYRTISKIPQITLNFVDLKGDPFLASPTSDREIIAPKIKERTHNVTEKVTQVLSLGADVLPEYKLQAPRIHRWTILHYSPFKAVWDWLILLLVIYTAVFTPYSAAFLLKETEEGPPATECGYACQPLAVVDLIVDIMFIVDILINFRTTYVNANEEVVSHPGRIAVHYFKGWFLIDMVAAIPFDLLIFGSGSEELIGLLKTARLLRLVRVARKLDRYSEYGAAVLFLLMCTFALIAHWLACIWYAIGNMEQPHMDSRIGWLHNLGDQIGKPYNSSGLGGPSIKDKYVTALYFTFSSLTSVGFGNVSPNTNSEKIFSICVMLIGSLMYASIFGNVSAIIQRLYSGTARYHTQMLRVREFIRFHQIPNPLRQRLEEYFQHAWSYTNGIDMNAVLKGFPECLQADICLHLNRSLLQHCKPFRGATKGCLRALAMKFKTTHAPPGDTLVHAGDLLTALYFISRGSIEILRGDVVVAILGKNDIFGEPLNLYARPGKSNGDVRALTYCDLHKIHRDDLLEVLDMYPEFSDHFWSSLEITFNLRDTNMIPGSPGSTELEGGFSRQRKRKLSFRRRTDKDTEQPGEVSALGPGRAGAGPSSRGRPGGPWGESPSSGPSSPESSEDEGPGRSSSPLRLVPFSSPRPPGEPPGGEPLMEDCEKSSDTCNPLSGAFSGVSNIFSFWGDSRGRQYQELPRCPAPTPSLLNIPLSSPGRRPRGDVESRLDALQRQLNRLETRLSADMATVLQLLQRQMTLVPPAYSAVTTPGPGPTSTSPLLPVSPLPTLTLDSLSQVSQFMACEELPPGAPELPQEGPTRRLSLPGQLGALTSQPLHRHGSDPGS
Cytochrome P450 3A4 (Homo sapiens), sequence (P08684 whole entry, looked up): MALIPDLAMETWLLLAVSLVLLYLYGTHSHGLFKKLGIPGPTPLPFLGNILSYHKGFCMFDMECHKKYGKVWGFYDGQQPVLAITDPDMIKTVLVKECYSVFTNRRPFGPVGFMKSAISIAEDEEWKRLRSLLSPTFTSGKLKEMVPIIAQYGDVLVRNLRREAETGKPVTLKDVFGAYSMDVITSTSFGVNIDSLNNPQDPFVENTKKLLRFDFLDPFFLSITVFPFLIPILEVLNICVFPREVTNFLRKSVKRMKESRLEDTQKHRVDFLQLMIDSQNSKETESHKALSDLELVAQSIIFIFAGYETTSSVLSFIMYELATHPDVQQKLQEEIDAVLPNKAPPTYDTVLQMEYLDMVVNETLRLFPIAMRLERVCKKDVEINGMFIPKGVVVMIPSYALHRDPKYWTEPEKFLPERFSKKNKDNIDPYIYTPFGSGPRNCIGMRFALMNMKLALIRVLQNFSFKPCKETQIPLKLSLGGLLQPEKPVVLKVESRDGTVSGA

`Fc1c(F)c(F)c(Br)c(F)c1F`: the Potency entry in test [1], in [2], in test [4], in test [5], in test [6] and in test [7] was “inactive” throughout. For the same molecule, the Potency entry in test [8], in test [9] and in [10] was “inactive” each time. Also, the result in [3] was inactive.
Turning to `CC(C)CCCC(=O)O`, the Potency entry in test [11], in [12], in [2], in [4], in test [5] and in test [6] was “inactive” in each case. The Potency result in test [7], in test [8], in [13], in [9] and in test [10] was “inactive” throughout. In test [3], the molecule was classed as inactive.
Take `C/C=C(\C)C(=O)OCCC(C)CCC=C(C)C` (centres undefined): the Potency result in test [11], in [12], in [2], in test [4], in test [5] and in test [6] was “inactive” in each case. Also, the Potency result in test [9] is “inactive”. Also, the outcome in test [3] was inactive. Besides, the Potency is 20 µM (active) in test [7] and 39.9 µM (active) in test [8].
For the molecule `NC(=O)Cn1c(=O)cc(CCN2CCN(c3nccc4sccc34)CC2)c2ccc(F)cc21`, the Potency result in [1], in test [12], in test [5], in test [13] and in [9] was “inactive” in each case. Moreover, the Potency in test [6] is 35.6 µM (active); in [8], 63.3 µM (active).
For `C=CC(C)(C)CC(=O)OC`, the Potency result in test [1], in test [12] and in test [9] was “inactive” throughout. Moreover, the result in [3] was inactive. The Potency in test [5] was 68.8 µM (active); in test [6] it was 63.5 µM (active); in test [8], 35.7 µM (active); in test [13], 20.1 µM (active); in [10], 63.5 µM (active).
In the case of `O=C(c1ccc(O)cc1)c1ccc(Cl)cc1`, the Potency entry in test [1], in [12] and in [9] was “inactive” in each case. Besides, the molecule was called inactive in test [3]. The Potency in test [5] is 24.9 µM (active); in test [6], 64.7 µM (active); in test [7] it was 18.2 µM (active); in test [8], 25.7 µM (active); in [13], 18.2 µM (active).
With `Cc1cc(S(=O)(=O)O)ccc1N=Nc1c(O)ccc2ccccc12`, the Potency in test [11] is 24.3 µM (active); in test [2], 27.3 µM (active); in [4], 30.6 µM (active); in test [6], 39.9 µM (active); in test [7] it was 20 µM (active); in test [8], 31.7 µM (active). Moreover, the Potency in [13] was 25.2 µM (active); in test [10], 39.9 µM (active). Further, the Potency entry in test [12], in [5] and in [9] was “inactive” throughout. In test [3], the call was inactive.
`CC(=O)N(c1onc(C)c1C)S(=O)(=O)c1ccc(N)cc1`: the Potency entry in [11], in test [12], in [2], in test [4], in test [5] and in test [6] was “inactive” each time. In addition, the Potency entry in [7], in test [8], in [13] and in test [9] was “inactive” in each case. Moreover, the molecule was called inactive in [3].
For the molecule `COCCOC(=O)C1=C(C)NC(C)=C(C(=O)OC/C=C/c2ccccc2)C1c1cccc([N+](=O)[O-])c1` (centres undefined), the Potency result in test [1] and in test [9] was “inactive” in each case. Besides, the Potency in test [2] was 26.6 µM (active); in [4], 29.8 µM (active); in test [5] it was 10.6 µM (active); in test [14], 1.58 µM (active); in test [15] it was 1.58 µM (active); in [6] it was 21.9 µM (active). The Potency in test [7] was 1.55 µM (active); in test [8], 0.195 µM (active); in test [13], 15.5 µM (active). Also, in [3], the result was inactive.
On to `CC1=C(/C=C/C(C)=C\C=C\C(C)=C\C(=O)O)C(C)(C)CCC1`, for which the Potency result in [1], in test [12] and in [13] was “inactive” throughout. Also, the result in [3] was inactive. The Potency in [5] is 54.5 µM (active); in test [7] it was 35.6 µM (active); in [10] it was 22.4 µM (active).
